# Source: article PMC7862700, “An all-to-all approach to the identification of sequence-specific readers for epigenetic DNA modifications on cytosine”
# Tests used:
# Test in all cases: DAPPL (digital affinity profiling via proximity ligation, sequencing); 10 mM Tris-HCl pH 7.5, 50 mM NaCl, 1 mM DTT, 4% glycerol, room temperature, 30 min; GST-TFs on glutathione beads, 16-mer random dsDNA library, 0.1% formaldehyde crosslink after washing; high values mean tight binding
# [1] = target: T1, FLI1 (Homo sapiens, UniProt Q01543 1-452); settings: protein: recombinant; tags: N-terminal GST; dsDNA, one strand shown
# T1 sequence: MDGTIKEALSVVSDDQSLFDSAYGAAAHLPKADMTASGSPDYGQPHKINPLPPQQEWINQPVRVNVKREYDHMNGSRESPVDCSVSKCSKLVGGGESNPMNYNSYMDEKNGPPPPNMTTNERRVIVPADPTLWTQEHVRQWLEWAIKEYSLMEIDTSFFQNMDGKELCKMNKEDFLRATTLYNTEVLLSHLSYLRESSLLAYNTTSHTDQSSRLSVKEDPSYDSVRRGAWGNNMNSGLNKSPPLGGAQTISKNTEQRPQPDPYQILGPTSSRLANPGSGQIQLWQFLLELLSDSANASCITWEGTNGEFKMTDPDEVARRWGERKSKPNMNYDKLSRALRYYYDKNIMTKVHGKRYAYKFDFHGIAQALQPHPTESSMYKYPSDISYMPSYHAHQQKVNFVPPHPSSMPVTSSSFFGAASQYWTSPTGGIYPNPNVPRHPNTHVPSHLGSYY
# Summary of the method: (§1)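 Human transcription factors were made in yeast as GST fusions, captured on glutathione beads and barcoded with DNA. With a tag-only sample included, the pool was incubated with 200 nmole of a random double-stranded 16-mer DNA library in Tris/NaCl/DTT/glycerol buffer at room temperature for 30 min, then crosslinked with 0.1% formaldehyde after washing, ligated by proximity, amplified and sequenced. For binding signal, each hexamer's read frequency for a factor is divided by its frequency for the tag-only sample.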
# [2] = target: T2, GABPA (Homo sapiens, UniProt Q06546 1-454); settings: protein: recombinant; tags: N-terminal GST; dsDNA, one strand shown
# T2 sequence: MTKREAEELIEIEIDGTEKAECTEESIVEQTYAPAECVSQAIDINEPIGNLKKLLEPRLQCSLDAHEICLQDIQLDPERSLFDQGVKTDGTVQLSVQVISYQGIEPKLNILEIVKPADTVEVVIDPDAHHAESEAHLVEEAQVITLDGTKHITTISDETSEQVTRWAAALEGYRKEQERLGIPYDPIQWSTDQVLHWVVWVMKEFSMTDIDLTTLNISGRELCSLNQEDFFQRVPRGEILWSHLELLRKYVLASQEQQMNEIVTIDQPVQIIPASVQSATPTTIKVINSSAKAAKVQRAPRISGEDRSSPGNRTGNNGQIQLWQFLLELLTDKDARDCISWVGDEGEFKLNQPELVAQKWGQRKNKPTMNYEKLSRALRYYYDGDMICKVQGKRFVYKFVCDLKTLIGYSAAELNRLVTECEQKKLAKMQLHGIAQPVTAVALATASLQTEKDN
# Summary of the method: as §1
# [3] = target: ELF1 (Homo sapiens, UniProt P32519 1-619); settings: protein: recombinant; tags: N-terminal GST; dsDNA, one strand shown
# ELF1, sequence (P32519 whole entry): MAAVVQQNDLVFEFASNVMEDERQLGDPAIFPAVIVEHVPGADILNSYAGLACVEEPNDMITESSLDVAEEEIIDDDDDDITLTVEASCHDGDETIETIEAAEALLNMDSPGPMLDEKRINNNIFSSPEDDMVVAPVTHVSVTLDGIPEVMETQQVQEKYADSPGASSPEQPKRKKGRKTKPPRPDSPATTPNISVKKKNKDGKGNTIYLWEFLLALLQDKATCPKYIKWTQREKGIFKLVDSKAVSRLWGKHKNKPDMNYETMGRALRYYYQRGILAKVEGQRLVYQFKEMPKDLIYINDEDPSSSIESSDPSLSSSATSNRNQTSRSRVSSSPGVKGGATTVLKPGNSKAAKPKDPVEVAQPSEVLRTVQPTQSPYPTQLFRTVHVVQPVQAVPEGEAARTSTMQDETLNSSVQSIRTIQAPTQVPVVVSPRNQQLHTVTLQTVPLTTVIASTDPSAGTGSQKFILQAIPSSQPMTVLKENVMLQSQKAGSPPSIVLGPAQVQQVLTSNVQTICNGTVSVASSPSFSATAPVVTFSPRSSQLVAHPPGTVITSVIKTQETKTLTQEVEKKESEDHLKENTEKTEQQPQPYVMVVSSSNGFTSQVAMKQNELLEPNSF
# Summary of the method: as §1
# [4] = target: SPIB (Homo sapiens, UniProt Q01892 1-262); settings: protein: recombinant; tags: N-terminal GST; dsDNA, one strand shown
# SPIB, sequence (Q01892 whole entry): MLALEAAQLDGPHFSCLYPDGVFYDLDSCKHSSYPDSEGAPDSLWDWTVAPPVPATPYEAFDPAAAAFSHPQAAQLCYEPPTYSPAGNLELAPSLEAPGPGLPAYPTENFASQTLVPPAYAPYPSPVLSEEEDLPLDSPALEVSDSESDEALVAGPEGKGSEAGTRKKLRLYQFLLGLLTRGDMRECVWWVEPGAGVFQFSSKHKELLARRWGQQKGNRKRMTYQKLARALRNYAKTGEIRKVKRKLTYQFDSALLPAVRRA
# Summary of the method: as §1
# [5] = target: T3, ELK3 (Homo sapiens, UniProt P41970 1-407); settings: protein: recombinant; tags: N-terminal GST; dsDNA, one strand shown
# T3 sequence: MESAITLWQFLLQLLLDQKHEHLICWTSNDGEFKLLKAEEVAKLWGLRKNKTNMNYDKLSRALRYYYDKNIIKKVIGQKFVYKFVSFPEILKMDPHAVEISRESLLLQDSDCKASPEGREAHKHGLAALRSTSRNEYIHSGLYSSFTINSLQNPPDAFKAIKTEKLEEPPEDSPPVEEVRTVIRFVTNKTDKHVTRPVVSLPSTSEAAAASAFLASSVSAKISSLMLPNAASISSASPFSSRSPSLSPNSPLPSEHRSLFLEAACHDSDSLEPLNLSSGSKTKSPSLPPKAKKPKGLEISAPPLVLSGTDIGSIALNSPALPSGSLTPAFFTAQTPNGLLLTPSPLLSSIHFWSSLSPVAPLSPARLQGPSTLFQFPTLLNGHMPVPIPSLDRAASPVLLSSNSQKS
# Summary of the method: as §1
# [6] = target: HSF1 (Homo sapiens, UniProt Q00613 1-529); settings: protein: recombinant; tags: N-terminal GST; chain copies: 3; dsDNA, one strand shown
# HSF1, sequence (Q00613 whole entry): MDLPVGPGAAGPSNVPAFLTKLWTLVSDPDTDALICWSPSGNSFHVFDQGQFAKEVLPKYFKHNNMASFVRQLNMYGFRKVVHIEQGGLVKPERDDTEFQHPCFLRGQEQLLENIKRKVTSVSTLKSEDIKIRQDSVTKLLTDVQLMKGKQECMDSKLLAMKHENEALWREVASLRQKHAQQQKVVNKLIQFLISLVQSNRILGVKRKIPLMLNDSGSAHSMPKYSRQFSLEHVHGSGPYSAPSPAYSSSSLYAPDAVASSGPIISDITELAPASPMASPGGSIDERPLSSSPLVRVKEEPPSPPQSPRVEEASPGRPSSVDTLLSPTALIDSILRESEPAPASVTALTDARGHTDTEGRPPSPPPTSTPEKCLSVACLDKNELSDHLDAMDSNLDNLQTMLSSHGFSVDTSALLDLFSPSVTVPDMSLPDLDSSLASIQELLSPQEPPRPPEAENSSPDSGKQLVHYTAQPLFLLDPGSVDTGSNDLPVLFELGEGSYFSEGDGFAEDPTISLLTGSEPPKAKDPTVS
# Summary of the method: as §1
# [7] = target: T4, ETV2 (Homo sapiens, UniProt O00321 1-342); settings: protein: recombinant; tags: N-terminal GST; dsDNA, one strand shown
# T4 sequence: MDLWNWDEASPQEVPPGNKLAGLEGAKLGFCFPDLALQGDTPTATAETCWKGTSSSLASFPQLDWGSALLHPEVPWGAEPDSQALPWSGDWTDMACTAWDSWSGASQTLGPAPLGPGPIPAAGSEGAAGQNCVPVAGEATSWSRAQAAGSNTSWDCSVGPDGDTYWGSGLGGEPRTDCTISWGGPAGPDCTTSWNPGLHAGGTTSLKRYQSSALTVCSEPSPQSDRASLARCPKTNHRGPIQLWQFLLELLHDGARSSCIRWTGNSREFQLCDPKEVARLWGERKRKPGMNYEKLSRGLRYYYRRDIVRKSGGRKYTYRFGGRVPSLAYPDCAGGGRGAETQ
# Summary of the method: as §1
# [8] = target: T5, ELF3 (Homo sapiens, UniProt P78545 1-371); settings: protein: recombinant; tags: N-terminal GST; dsDNA, one strand shown
# T5 sequence: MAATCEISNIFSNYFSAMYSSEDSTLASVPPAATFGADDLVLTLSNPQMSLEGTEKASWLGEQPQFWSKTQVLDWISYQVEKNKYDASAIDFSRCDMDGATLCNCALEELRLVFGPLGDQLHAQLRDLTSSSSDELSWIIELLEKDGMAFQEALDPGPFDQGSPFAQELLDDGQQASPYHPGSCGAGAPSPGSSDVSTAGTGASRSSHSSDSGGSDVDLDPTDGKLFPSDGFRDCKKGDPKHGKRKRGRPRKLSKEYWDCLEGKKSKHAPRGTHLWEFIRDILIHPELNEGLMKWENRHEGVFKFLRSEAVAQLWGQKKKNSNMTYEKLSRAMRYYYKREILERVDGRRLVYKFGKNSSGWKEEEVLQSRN
# Summary of the method: as §1
# [9] = target: ETV1 (Homo sapiens, UniProt P50549 1-477); settings: protein: recombinant; tags: N-terminal GST; dsDNA, one strand shown
# ETV1, sequence (P50549 whole entry): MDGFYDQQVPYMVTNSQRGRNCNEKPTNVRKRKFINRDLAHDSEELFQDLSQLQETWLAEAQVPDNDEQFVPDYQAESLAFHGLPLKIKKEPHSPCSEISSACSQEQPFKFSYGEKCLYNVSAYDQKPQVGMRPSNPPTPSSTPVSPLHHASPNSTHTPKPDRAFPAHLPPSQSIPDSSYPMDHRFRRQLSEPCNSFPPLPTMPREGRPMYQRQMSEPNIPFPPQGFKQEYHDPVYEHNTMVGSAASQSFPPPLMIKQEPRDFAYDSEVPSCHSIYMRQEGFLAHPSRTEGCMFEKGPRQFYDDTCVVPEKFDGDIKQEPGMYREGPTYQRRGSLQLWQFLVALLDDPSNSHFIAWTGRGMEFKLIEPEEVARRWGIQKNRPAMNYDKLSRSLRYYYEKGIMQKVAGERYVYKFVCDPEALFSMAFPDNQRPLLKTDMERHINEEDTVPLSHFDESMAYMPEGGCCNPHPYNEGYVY
# Summary of the method: as §1
# [10] = target: T6, ERF (Homo sapiens, UniProt P50548 1-548); settings: protein: recombinant; tags: N-terminal GST; dsDNA, one strand shown
# T6 sequence: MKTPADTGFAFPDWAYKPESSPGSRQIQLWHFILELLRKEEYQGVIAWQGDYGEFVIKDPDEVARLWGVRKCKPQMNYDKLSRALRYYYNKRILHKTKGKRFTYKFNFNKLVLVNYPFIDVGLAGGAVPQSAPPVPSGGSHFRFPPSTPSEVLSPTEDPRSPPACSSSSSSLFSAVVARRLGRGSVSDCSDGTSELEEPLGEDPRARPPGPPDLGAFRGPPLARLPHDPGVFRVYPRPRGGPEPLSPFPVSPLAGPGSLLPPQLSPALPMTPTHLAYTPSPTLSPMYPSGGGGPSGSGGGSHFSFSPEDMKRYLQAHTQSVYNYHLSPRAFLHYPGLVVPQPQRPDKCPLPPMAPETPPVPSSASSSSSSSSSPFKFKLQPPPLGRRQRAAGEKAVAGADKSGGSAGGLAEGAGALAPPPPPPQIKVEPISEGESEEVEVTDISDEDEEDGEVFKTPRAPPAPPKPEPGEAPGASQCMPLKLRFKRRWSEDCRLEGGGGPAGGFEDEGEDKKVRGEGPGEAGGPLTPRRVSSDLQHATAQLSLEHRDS
# Summary of the method: as §1
# [11] = target: T7, ETV3L (Homo sapiens, UniProt Q6ZN32 1-361); settings: protein: recombinant; tags: N-terminal GST; dsDNA, one strand shown
# T7 sequence: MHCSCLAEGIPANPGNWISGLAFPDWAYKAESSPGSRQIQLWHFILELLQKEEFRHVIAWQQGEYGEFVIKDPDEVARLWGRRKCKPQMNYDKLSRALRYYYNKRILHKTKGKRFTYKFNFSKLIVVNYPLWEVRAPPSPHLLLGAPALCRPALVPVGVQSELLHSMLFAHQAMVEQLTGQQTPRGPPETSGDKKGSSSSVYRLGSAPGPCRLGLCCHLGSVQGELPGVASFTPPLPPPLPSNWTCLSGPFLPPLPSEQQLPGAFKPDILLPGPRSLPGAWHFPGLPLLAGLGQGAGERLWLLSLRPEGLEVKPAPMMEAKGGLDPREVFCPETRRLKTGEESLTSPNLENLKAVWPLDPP
# Summary of the method: as §1
# [12] = target: T8, ETV3 (Homo sapiens, UniProt P41162-2 1-143); settings: protein: recombinant; tags: N-terminal GST; dsDNA, one strand shown
# T8 sequence: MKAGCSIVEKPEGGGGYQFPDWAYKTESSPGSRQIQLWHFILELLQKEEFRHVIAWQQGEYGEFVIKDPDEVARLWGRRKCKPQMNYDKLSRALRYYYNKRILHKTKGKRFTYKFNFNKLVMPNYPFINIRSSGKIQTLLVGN
# Summary of the method: as §1
# [13] = target: ETV6 (Homo sapiens, UniProt P41212 1-452); settings: protein: recombinant; tags: N-terminal GST; dsDNA, one strand shown
# ETV6, sequence (P41212 whole entry): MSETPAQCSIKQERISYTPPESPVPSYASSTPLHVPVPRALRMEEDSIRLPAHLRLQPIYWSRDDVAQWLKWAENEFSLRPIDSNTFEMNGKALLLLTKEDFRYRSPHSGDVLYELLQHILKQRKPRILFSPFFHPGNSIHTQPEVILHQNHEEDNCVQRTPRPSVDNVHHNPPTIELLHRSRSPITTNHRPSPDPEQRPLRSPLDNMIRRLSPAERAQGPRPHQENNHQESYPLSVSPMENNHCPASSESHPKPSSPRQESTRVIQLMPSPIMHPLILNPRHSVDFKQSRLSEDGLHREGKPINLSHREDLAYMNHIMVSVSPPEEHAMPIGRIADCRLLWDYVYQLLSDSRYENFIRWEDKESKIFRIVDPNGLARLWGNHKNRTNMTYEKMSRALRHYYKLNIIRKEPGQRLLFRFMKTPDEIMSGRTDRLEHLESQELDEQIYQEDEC
# Summary of the method: as §1
sequence,measurement,setting,value
TCTGGA,binding signal,[1],"1.02 fold enrichment (6-mer frequency, TF over GST control)"
same,binding signal,[2],"1.05 fold enrichment (6-mer frequency, TF over GST control)"
same,binding signal,[3],"1.01 fold enrichment (6-mer frequency, TF over GST control)"
same,binding signal,[4],"1.01 fold enrichment (6-mer frequency, TF over GST control)"
same,binding signal,[5],"1.2 fold enrichment (6-mer frequency, TF over GST control)"
same,binding signal,[6],"3.75 fold enrichment (6-mer frequency, TF over GST control)"
same,binding signal,[7],"1.15 fold enrichment (6-mer frequency, TF over GST control)"
same,binding signal,[8],"1.06 fold enrichment (6-mer frequency, TF over GST control)"
same,binding signal,[9],"1.2 fold enrichment (6-mer frequency, TF over GST control)"
same,binding signal,[10],"1.06 fold enrichment (6-mer frequency, TF over GST control)"
same,binding signal,[11],"1.1 fold enrichment (6-mer frequency, TF over GST control)"
same,binding signal,[12],"1.05 fold enrichment (6-mer frequency, TF over GST control)"
same,binding signal,[13],"1.07 fold enrichment (6-mer frequency, TF over GST control)"
